Article PMC5540273 (PLoS ONE, 2017)

Key:
Conditions in all cases: concentration: 1 μM, replicates: in singlicate; n = 1
[1] = tested on: T1, DLK
T1 construct: gene MAP3K12

[2] = tested on: T2, DMPK2
T2 construct: gene CDC42BPG

[3] = tested on: DMPK
[4] = tested on: T3, DRAK1
T3 construct: gene STK17A

[5] = tested on: T4, DRAK2
T4 construct: gene STK17B

[6] = tested on: DYRK1A
[7] = tested on: DYRK1B
[8] = tested on: DYRK2
[9] = tested on: EGFR
[10] = tested on: EIF2AK1
[11] = tested on: EPHA1
[12] = tested on: EPHA2
[13] = tested on: EPHA3
[14] = tested on: EPHA4
[15] = tested on: EPHA5
[16] = tested on: EPHA6
[17] = tested on: EPHA7
[18] = tested on: EPHA8
[19] = tested on: EPHB1
[20] = tested on: EPHB2
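Further: KINOMEscan kinase panel screen.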

Structure (SMILES) | %Inh [1] | %Inh [2] | %Inh [3] | %Inh [4] | %Inh [5] | %Inh [6] | %Inh [7] | %Inh [8] | %Inh [9] | %Inh [10] | %Inh [11] | %Inh [12] | %Inh [13] | %Inh [14] | %Inh [15] | %Inh [16] | %Inh [17] | %Inh [18] | %Inh [19] | %Inh [20]
CCS(=O)(=O)c1ccc(OC)c(Nc2ncc(-c3ccc(F)cc3)o2)c1.Cl [GW591947] | 25% | 13% | 6% | 10% | 0% | 12% | 0% | 17% | 4% | 5% | 0% | 0% | 0% | 0% | 0% | 0% | 0% | 1% | 11% | 64%
Cc1c(Cn2c(C)nn3c(=O)cc(N4CCO[C@H](C)C4)nc23)cccc1C(F)(F)F [GSK2373690] | 0% | 5% | 23% | 1% | 1% | 19% | 20% | 17% | 10% | 0% | 4% | 26% | 0% | 3% | 1% | 0% | 22% | 29% | 8% | 0%
CCn1c(-c2ccoc2)nc2cnccc21 [SB-733887] | 7% | 0% | 0% | 0% | 0% | 10% | 13% | 6% | 24% | 8% | 9% | 0% | 0% | 9% | 0% | 7% | 12% | 24% | 19% | 0%
Nc1n[nH]c2ncc(-c3ccccc3)cc12 [SB-517081] | 27% | 0% | 0% | 34% | 0% | 17% | 0% | 30% | 0% | 18% | 0% | 2% | 0% | 0% | 0% | 0% | 5% | 10% | 18% | 14%
Nc1ncnc2c1ncn2-c1cccc2ccccc12 [SKF-97184] | 0% | 0% | 0% | 7% | 0% | 0% | 30% | 6% | 45% | 0% | 0% | 0% | 0% | 3% | 0% | 0% | 0% | 0% | 0% | 12%
Nc1nccc2scc(-c3ccc4c(c3)CCN4C(=O)Cc3ccccc3)c12 [GSK2576924] | 7% | 22% | 0% | 1% | 0% | 0% | 19% | 20% | 21% | 0% | 9% | 6% | 38% | 4% | 0% | 2% | 4% | 15% | 0% | 14%
CCC(=O)c1c(-c2ccccc2)c2cc(Cl)ccc2c(=O)n1Cc1cc(S(C)(=O)=O)n(CCC(C)(C)O)n1 | 0% | 17% | 11% | 14% | 2% | 27% | 11% | 62% | 31% | 19% | 0% | 22% | 4% | 17% | 11% | 34% | 10% | 12% | 6% | 18%
O=c1cc(N2CCOCC2)nc2n(Cc3ccc(F)c(Cl)c3)ccn12 [GSK2297099] | 6% | 0% | 0% | 0% | 0% | 12% | 39% | 0% | 18% | 0% | 12% | 0% | 18% | 3% | 0% | 0% | 6% | 6% | 7% | 0%
Cc1ccc(Oc2ccc(Nc3ncnc4cc[nH]c34)cc2C)cn1 | 22% | 0% | 0% | 0% | 0% | 0% | 0% | 0% | 71% | 13% | 13% | 16% | 3% | 22% | 16% | 26% | 0% | 0% | 5% | 7%
Cc1nc(N(C)[C@H]2CN(C(=O)CC#N)CC[C@H]2C)c2cc[nH]c2n1 | 0% | 5% | 0% | 0% | 0% | 0% | 0% | 7% | 0% | 0% | 0% | 0% | 28% | 20% | 2% | 0% | 10% | 12% | 8% | 0%
Nc1nc(N)c2nc(-c3ccccc3)[nH]c2n1 [SKF-12778] | 1% | 0% | 25% | 8% | 0% | 34% | 13% | 44% | 14% | 21% | 12% | 20% | 3% | 17% | 3% | 8% | 3% | 4% | 18% | 10%
CN1C(=O)C(Nc2cc(Cl)c(O)c(Cl)c2)=C(c2ccc(Cl)cc2)C1=O [SB-404321] | 33% | 0% | 0% | 0% | 0% | 0% | 50% | 0% | 52% | 0% | 0% | 0% | 4% | 0% | 8% | 0% | 0% | 0% | 0% | 15%
COc1cc2nccc(Nc3ccc(OCc4ccc(NC(C)=O)cc4)cc3)c2cc1OC.Cl [GW440135] | 27% | 0% | 0% | 7% | 0% | 15% | 1% | 4% | 18% | 17% | 19% | 16% | 0% | 13% | 0% | 16% | 5% | 5% | 6% | 0%
CCC(=O)c1c(-c2ccccc2)c2cc(Cl)ccc2c(=O)n1Cc1ccc(C(=O)O)cc1 | 0% | 0% | 0% | 0% | 2% | 0% | 39% | 15% | 0% | 0% | 0% | 0% | 7% | 7% | 0% | 6% | 0% | 4% | 9% | 0%
CCCNC(=O)Nc1ccc(Oc2ncnc3ccn(C)c23)cc1 | 0% | 0% | 0% | 0% | 12% | 16% | 68% | 24% | 15% | 0% | 0% | 0% | 0% | 3% | 12% | 8% | 0% | 0% | 1% | 20%
Cl.NS(=O)(=O)c1cccc(Nc2cc(-c3ccc(F)cc3)n[nH]2)c1 [GW824645] | 0% | 0% | 1% | 0% | 0% | 0% | 0% | 24% | 0% | 0% | 0% | 0% | 0% | 0% | 0% | 0% | 0% | 21% | 0% | 0%
CCn1c(-c2nonc2N)nc2ccccc21 [SB-693162/GW549034] | 0% | 0% | 0% | 9% | 0% | 49% | 16% | 37% | 0% | 48% | 0% | 0% | 10% | 0% | 0% | 0% | 0% | 0% | 0% | 0%
Cc1cccc(-c2nc(Nc3ccc4c(cnn4C)c3)c3ccccc3n2)n1 [GW876731] | 0% | 22% | 8% | 7% | 3% | 0% | 20% | 11% | 0% | 0% | 6% | 0% | 0% | 0% | 1% | 0% | 0% | 0% | 3% | 6%
COc1cc2ncn(-c3cc(OCc4ccc(S(C)(=O)=O)cc4)c(C(N)=O)s3)c2cc1OC [GW869979] | 13% | 10% | 0% | 0% | 23% | 22% | 20% | 1% | 25% | 7% | 0% | 0% | 7% | 0% | 0% | 0% | 22% | 17% | 9% | 9%
COc1ccc(-n2cnc3c(N)ncnc32)cc1 [SKF-97236] | 0% | 0% | 6% | 43% | 0% | 1% | 0% | 0% | 0% | 31% | 0% | 13% | 0% | 0% | 4% | 0% | 1% | 10% | 19% | 0%
Nc1n[nH]c2nnc(-c3ccccc3)c(-c3ccccc3)c12 [GW554060] | 25% | 0% | 0% | 0% | 0% | 23% | 0% | 20% | 36% | 0% | 15% | 6% | 0% | 12% | 0% | 28% | 0% | 10% | 9% | 0%
